Experimental findings from PubChem BioAssay (EPA / NIEHS) are described below.

Inconclusive results are not listed. Activity calls are given as the source filed them. Rule for the calls, unless noted: active = hit-call score of the fitted dose curve at least 0.9, where 1 is the maximum; inactive = score below 0.9.

The AC50 is the concentration giving half of the maximal activity seen.

Assay [1] can be described thus: CCTE_Shafer_MEA_dev_firing_rate_mean: CCTE's Neural Network Formation Assay for Mean Firing Rate, Shafer Lab (AID 2284031).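 Note: curve fitted for loss of firing so AC50 reflects decreased mean firing rate.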 The method, boiled down:
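Extracellular spike frequency, AUC over DIV 5–12 recordings, in rat cortical neuron MEA cultures dosed from plating; loss direction vs DMSO.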

Assay [2] in a line: CCTE_Shafer_MEA_dev_per_burst_spike_percent: CCTE's Neural Network Formation Assay for Percent of Spikes in a Burst, Shafer Lab (AID 2284032).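 Note: fitted as a decrease in burst spike percentage below DMSO baseline.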 The method, boiled down:
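Value is trapezoidal AUC over recordings on days 5, 7, 9 and 12 of the well-mean fraction of spikes falling in single-electrode bursts; rat cortical cultures exposed continuously from plating, treatment renewed DIV 5 and 9, fitted downward against DMSO.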

Assay [3] can be described thus: CCTE_Shafer_MEA_dev_active_electrodes_number: CCTE's Neural Network Formation Assay for Number of Active Electrodes, Shafer Lab (AID 2284040; active = hit-call score of the fitted dose curve at least 0.9, where 1 is the maximum;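 note: potency for loss of active electrodes versus DMSO so lower counts are hits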). The method, boiled down: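 Developing rat cortical networks on MEAs, exposed DIV 0–12. Value is the AUC of active-electrode counts (≥5 spikes/min) from days 5, 7, 9, 12, relative to DMSO.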
Assay [4] can be described thus: CCTE_Shafer_MEA_dev_burst_rate: CCTE's Neural Network Formation Assay for Burst Rate, Shafer Lab (AID 2284042).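 Note: potency for loss of burst rate below DMSO control.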 In a few lines:
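Exposure ran continuously over 12 days of network development in rat cortical cultures, with compound refreshed during full media changes on DIV 5 and 9. Single-electrode bursts per recording time, well-mean over active electrodes, trapezoidal AUC across days 5–12, fitted downward relative to DMSO.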

The nature of assay [5]: CCTE_Shafer_MEA_dev_per_burst_interspike_interval: CCTE's Neural Network Formation Assay for Burst Interspike Interval, Shafer Lab (AID 2284044).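 Note: potency for a decrease of within-burst interspike interval below DMSO level.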 The method, boiled down:
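Primary rat cortical neurons on 48-well MEA plates, exposed from day 0 through day 12, treatment renewed at DIV 5 and 9. Within-burst interspike interval recorded days 5, 7, 9, 12, well-averaged, summarised as AUC; negative fit versus DMSO.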

The nature of assay [6]: CCTE_Shafer_MEA_dev_burst_duration_mean: CCTE's Neural Network Formation Assay for Mean Burst Duration, Shafer Lab (AID 2284045).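 Note: curve fitted for loss meaning shorter burst duration than DMSO.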 The method, boiled down: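 Network-formation assay in primary rat cortical neurons; treatment spans twelve days of development. Mean burst duration per well is integrated by trapezoidal AUC and fitted in the loss-of-signal direction against DMSO baseline.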

Assay [7] is described as follows: CCTE_Shafer_MEA_dev_interburst_interval_mean: CCTE's Neural Network Formation Assay for Mean Interburst Interval, Shafer Lab (AID 2284046).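 Note: well-mean interburst interval of bursting electrodes as AUC over four recording days; curve fitted for decrease in interburst interval relative to DMSO.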 In a few lines:
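Primary rat cortical neurons on PEI-coated 48-well MEA plates (laminin added with cells at plating) (16 electrodes/well), exposed from plating day 0 with renewal at DIV 5 and 9. Mean inter-burst interval averaged over bursting electrodes, AUC across days 5, 7, 9, 12; DMSO baseline.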

Assay [8] in a line: CCTE_Shafer_MEA_dev_inter_network_spike_interval_mean: CCTE's Neural Network Formation Assay for Mean Inter-network Spike Interval, Shafer Lab (AID 2284047). In a few lines:
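Mean time between consecutive network-spike peaks, recorded extracellularly (adaptive spike detection) on DIV 5, 7, 9 and 12, summarized as trapezoidal AUC. Rat cortical cultures on MEAs dosed continuously days 0–12, re-dosed at feeds; loss-of-signal fit relative to DMSO.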

The nature of assay [9]: CCTE_Shafer_MEA_dev_network_spike_number: CCTE's Neural Network Formation Assay for Number of Network Spikes, Shafer Lab (AID 2284048).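 Note: synchronized bursts across electrodes counted on days 5 7 9 12 and integrated as AUC; fit as a loss of signal meaning fewer network spikes than DMSO.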 In a few lines:
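Extracellular recordings from 16-electrode wells track network formation in rat cortical cultures under continuous treatment from plating. The endpoint is network spike number, expressed as AUC across DIV 5–12 relative to DMSO vehicle.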

Assay [10] can be described thus: CCTE_Shafer_MEA_dev_network_spike_peak: CCTE's Neural Network Formation Assay for Mean Number of Electrodes in Network Spike, Shafer Lab (AID 2284049).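 Note: fitted for loss of signal meaning fewer electrodes in network spikes than DMSO.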 In a few lines: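 Continuous 12-day exposure of rat cortical cultures, starting at plating, on MEA plates. Endpoint: electrodes participating in network-spike peaks, AUC across DIV 5–12, DMSO as negative control.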

Assay [11] can be described thus: CCTE_Shafer_MEA_dev_spike_duration_mean: CCTE's Neural Network Formation Assay for Mean Spike Duration, Shafer Lab (AID 2284051).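 Note: potency for a decrease in mean network spike duration versus DMSO.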 In a few lines: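 Spontaneous activity was recorded on days 5, 7, 9 and 12 from rat cortical cultures grown on microelectrode arrays and dosed continuously from day 0, with media and compound renewed after the DIV 5 and 9 recordings. Network-spike duration was collapsed by area under the curve.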

Assay [12] in a line: CCTE_Shafer_MEA_dev_network_spike_duration_std: CCTE's Neural Network Formation Assay for Standard Deviation of Network Spike Duration, Shafer Lab (AID 2284052).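 Note: hits are decreases in network spike duration SD versus DMSO vehicle.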 The method, boiled down:
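Network spike duration variability was collapsed across recordings on days 5, 7, 9 and 12 by trapezoidal area-under-curve and fitted downward against DMSO. Cultures were rat cortical neurons on PEI-coated MEA plates, dosed continuously from plating, refed with compound DIV 5/9.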

Assay [13] is described as follows: CCTE_Shafer_MEA_dev_per_network_spike_spike_number_mean: CCTE's Neural Network Formation Assay for Mean Number of Spikes in a Network Spike, Shafer Lab (AID 2284053). The method, boiled down: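 Mean spike count within each network spike, taken in a 0.05 s window at its peak, was recorded on days 5, 7, 9 and 12 and integrated as trapezoidal area under the curve. Rat cortical cultures on MEA plates received continuous compound from day 0, refreshed at medium changes on DIV 5 and 9.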

A short description of assay [14]: CCTE_Shafer_MEA_dev_per_network_spike_spike_percent: CCTE's Neural Network Formation Assay for Percent of Spikes in a Network Spike, Shafer Lab (AID 2284054). In a few lines:
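Developing networks of rat cortical neurons are dosed at day 0 and recorded extracellularly four times up to day 12. The endpoint is the area under the curve of percent spikes in network spikes, fitted in the negative direction relative to DMSO.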

Assay [15] in a line: CCTE_Shafer_MEA_dev_mutual_information_norm: CCTE's Neural Network Formation Assay for Mutual Information Normalization, Shafer Lab (AID 2284091).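 Note: mutual information between electrodes summarised as area under curve across four recording days; potency is for a decrease in mutual information relative to DMSO.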 In a few lines: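 Exposure of primary rat cortical neurons began at plating and ran to DIV 12, with full media and treatment renewal after DIV 5 and 9 recordings. Mutual information AUC (DIV 5–12) was analysed for loss versus DMSO.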

A short description of assay [16]: CCTE_Shafer_MEA_dev_correlation_coefficient_mean: CCTE's Neural Network Formation Assay for Mean Correlation Coefficient, Shafer Lab (AID 2284093).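 Note: well mean pairwise spike train correlation integrated as AUC over recording days 5 to 12; potency fitted for loss of correlation relative to DMSO vehicle wells.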 In a few lines: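 Primary rat cortical neurons on PEI-coated 48-well MEA plates (16 electrodes/well) were exposed from plating day 0 through DIV12, with compound renewed at DIV5 and 9. Pairwise spike correlations were averaged per well; trapezoidal AUC across DIV5, 7, 9, 12.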

Assay [17] can be described thus: UKN2_HCS_IMR90_neural_migration: University of Konstanz (UKN) Leist Lab Neural Crest Cell Migration Assay in human induced IMR90 Pluripotent Stem Cells (UKN2) (AID 2284204). Particulars: actives raise or lower the signal. The method, boiled down: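 Using a 96-well stopper format with PLO/laminin/fibronectin coating, neural crest cells from iPSC migrate in cytokine-supplemented N2-S medium; after 24 h, chemicals are applied for a further 24 h, then cells are imaged after dye staining.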

The nature of assay [18]: IUF_NPC1b_proliferation_BrdU_72hr: Leibniz Research Institute for Environmental Medicine (IUF) 72-hour Neural Progenitor Cell Bromodeoxyuridine (BrdU) Proliferation Assay (NPC1b) (AID 2284207). In a few lines: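 Neural progenitor spheres of human fetal origin are treated for three days; BrdU added for the last 16 h is quantified by luminescence ELISA, with DMSO as baseline and EGF/FGF omission as positive control.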

The nature of assay [19]: IUF_NPC1a_proliferation_area_72hr: Leibniz Research Institute for Environmental Medicine (IUF) 72-hour Neural Progenitor Cell Proliferation Area Assay (NPC1a) (AID 2284208). The method, boiled down:
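Single 0.25–0.35 mm human fetal neural progenitor spheres in proliferation medium with EGF and FGF, exposed 72 h from plating without renewal at 37C, pH 7.2-7.6. Sphere area growth measured by automated phase-contrast imaging, relative to DMSO.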

Assay [20] in a line: CCTE_Mundy_HCI_Cortical_Synap_Neur_Matur_NeuriteSpotCountPerNeuriteLength: CCTE's Synaptogenesis and Neurite Maturation Assay in rat cortical cells for Neurite Spot Count per Neurite Length, Mundy Lab (AID 2284210). In a few lines:
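Neurite-associated synapse density (synaptophysin puncta per unit neurite length) is measured by fluorescence high-content imaging in rat cortical cultures treated from DIV 7 and fixed at DIV 12, with DMSO as negative control.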

Assay [21] in a line: CCTE_Mundy_HCI_Cortical_NOG_NeuriteCount: CCTE's Neurite Outgrowth Assay in rat cortical cells for Neurite Count, Mundy Lab (AID 2284212).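 Note: cells fixed about two days after chemical exposure began.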 In a few lines:
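Rat cortical primary cells; compound added 2 h post-plating, 1/10 dilution of working solution. Anti-betaIII-tubulin/AF488 ICC; ArrayScan neurite count vs DMSO.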

The nature of assay [22]: CCTE_Mundy_HCI_Cortical_NOG_NeuriteLength: CCTE's Neurite Outgrowth Assay in rat cortical cells for Neurite Length, Mundy Lab (AID 2284213).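 Note: neurites imaged about 48 to 50 h after chemical exposure began.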 In a few lines:
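First, rat primary cortical cells were plated and, 2 h later, given test chemical as a 1/10 dilution. Finally, βIII-tubulin immunostaining enabled automated imaging of neurite length.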

For the molecule `CC1(C)[C@H](C=C(Cl)Cl)[C@H]1C(=O)OCc1c(F)c(F)cc(F)c1F`, the concentration at half-maximal activity (AC50) in assay [1] is 23.4 µM (active); in assay [2] it was 23.1 µM (active); in assay [3], 23 µM (active); in assay [4], 23.7 µM (active); in [5] it was 13.7 µM (active); in assay [6] it was 9.92 µM (active). Besides, the concentration at half-maximal activity (AC50) in assay [7] is 13.9 µM (active); in [9], 23.3 µM (active); in assay [10] it was 16.7 µM (active); in [11], 22.8 µM (active); in [13], 13.1 µM (active); in assay [14], 12.8 µM (active). The AC50 in [15] is 13.4 µM (active); in [16], 10.7 µM (active); in assay [18] it was 0.897 µM (active); in assay [20] it was 12.9 µM (active); in assay [21] it was 80.1 µM (active); in assay [22] it was 78.2 µM (active). Also, the result in [8], in assay [12], in assay [17] and in [19] was inactive.
